The list is not random: actives were taken first. Their share in the collection is about 8.8%.
HTT aggregate = qHTS Multiplex Assay to Identify Dual Action Probes in a Cell Model of Huntington: Aggregate Formation (GFP) | PC12 HttQ103-GFP aggregates, Acumen cytometry, 40 h | actives 1.1% (n = 220,000) | AID 1688, 2009 | Potency, µM (doses to about 46.1 µM), most hits filed as inhibitors; further: nearly all actives have a fitted effect of over 60% in size
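Aggregates are detected as GFP objects 1–25 µm with signal 6 STDEV over background in lysates of induced PC12 cells. These carry Huntingtin exon 1 with 103 glutamines fused to GFP under an ecdysone promoter; compounds titrated.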
LMNA splice mod = qHTS Assay for Modulators of Lamin A Splicing. HeLa LMNA splicing GFP/RFP minigene ratio, 48 h. Potency, µM (top dose mostly 46.1 µM), most hits filed as inhibitors. actives 0.01% (n = 200,000); active means well fitted inhibition curve with a large enough effect in the signal ratio, with a control signal flat, not every such curve was filed as active; inconclusive means small, poorly fitted or top-dose-only effect, or effect the other way, or a change in a side signal; the % refers to the signal ratio
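Read-out is the ratio of GFP to DsRed2 object intensity, acquired by 488 nm laser-scanning cytometry on HeLa lamin A-EGFP minigene reporter cells. Compound incubation 48 hrs at 37 °C in Opti-MEM with 2% FBS; DMSO 0.5% final.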
HPGD inh = qHTS Assay for Inhibitors of HPGD (15-Hydroxyprostaglandin Dehydrogenase) | 15-hydroxyprostaglandin dehydrogenase [NAD(+)] (Homo sapiens), P15428 | purified HPGD, NADH fluorescence kinetic, PGE2 substrate | Potency, µM, hits mostly inhibitors | actives 4.3% (n = 150,000) | AID 894, 2007; active means well fitted inhibition curve with a large enough effect, not every such curve was filed as active; inconclusive means small, poorly fitted or top-dose-only effect, or another doubt; inactive means no such curve, though single readings can be large or run the other way
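20 nM HPGD preincubated 15 min at room temperature with compound in 50 mM Tris-HCl pH 8, 0.01% Tween 20. Started with 1 mM NAD+ and 30 uM prostaglandin E2; NADH fluorescence (360/450 nm) read 5 times over 30-s intervals, last minus first.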
HTT ATP protect = qHTS Multiplex Assay to Identify Dual Action Probes in a Cell Model of Huntington: Cytoprotection (ATP); PC12 HTT-Q103 induced, cytoprotection, ATP luminescence, 40 h; actives 0.14% (n = 230,000); Potency, µM (series often up to 56.4 µM), usual class: activators; further: nearly all actives have a fitted effect of over 45% in size
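Cells were plated at 1500 per well in phenol red-free DMEM with 5% equine and 5% calf serum. Tebufenozide (100 nM final) and compounds were added, then ATPlite reagent, and luminescence was read.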
ALDH1A1 block = qHTS Assay for Inhibitors of Aldehyde Dehydrogenase 1 (ALDH1A1); Purified ALDH1A1, NADH fluorescence, propionaldehyde substrate; Potency, µM (titrated, usually from 75.3 µM), most hits filed as inhibitors; actives 7.3% (n = 220,000); AID 1030, 2008; active means well fitted inhibition curve with a large enough effect, not every such curve was filed as active; inconclusive means small, poorly fitted or top-dose-only effect, or another doubt; inactive means no such curve, though single readings can be large or run the other way
Target sequence (P00352 whole entry, looked up): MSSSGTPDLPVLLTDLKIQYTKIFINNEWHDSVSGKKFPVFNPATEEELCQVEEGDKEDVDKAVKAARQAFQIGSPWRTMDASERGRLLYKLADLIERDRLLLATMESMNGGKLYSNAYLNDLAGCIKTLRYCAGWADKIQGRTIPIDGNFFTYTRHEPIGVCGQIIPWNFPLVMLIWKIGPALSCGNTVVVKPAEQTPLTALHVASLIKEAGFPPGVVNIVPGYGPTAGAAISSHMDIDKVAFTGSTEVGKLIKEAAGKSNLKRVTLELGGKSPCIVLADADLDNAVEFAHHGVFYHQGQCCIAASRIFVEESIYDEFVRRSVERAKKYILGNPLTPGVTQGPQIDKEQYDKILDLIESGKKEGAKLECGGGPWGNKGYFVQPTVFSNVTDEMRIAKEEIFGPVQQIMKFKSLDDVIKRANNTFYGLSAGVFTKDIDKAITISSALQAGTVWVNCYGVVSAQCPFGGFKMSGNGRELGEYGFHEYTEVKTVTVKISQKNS
Hits are given with their value; - = inactive; ? = inconclusive; . = no result given; [ ] = remark or other dose. Unless noted, the call rests on the fitted dose curve; in most records, active means well fitted curve in the direction sought with a large enough effect; inconclusive means small, poorly fitted or top-dose-only effect, or another doubt; inactive means no such curve, though single readings can be large; an effect the other way counts as inactive or inconclusive.

SMILES | HTT aggregate | LMNA splice mod | HPGD inh | HTT ATP protect | ALDH1A1 block
CC1CCN(c2ccc(NC(=O)Cc3ccccc3)cc2)CC1 | -[9.22 µM] | . | . | -[10 µM] | -
O=S(=O)(c1ccc(Br)cc1)N1CCN(c2cc(-c3ccccc3)nc3ncnn23)CC1 | - | - | ? | - | ?
CCOc1cccc2sc(NC(=O)c3ccc(S(=O)(=O)N4CCCc5ccccc54)cc3)nc12 | . | - | . | . | .
O=C(O)/C=C\C(=O)NNC(=O)c1cc(-c2ccccc2)n[nH]1 | -[9.22 µM] | . | . | -[10 µM] | 25µM
CC1CCN(C(=O)c2ccc(NS(C)(=O)=O)cc2)CC1 | - | - | 10µM | - | ?
Cc1cccc(OCCOC(=O)Nc2ccccc2)c1 | - | - | - | -[0.074 µM] | -
CC(=O)NC(=S)NNC(=O)COc1ccc([N+](=O)[O-])cc1 | - | . | . | - | 22.4µM
O=C(CSc1ccc2c(c1)OCCO2)Nc1ccc(N2CCOCC2)cc1 | - | - | . | - | -
CCOCCCNC(=O)/C(C#N)=C/c1ccc(Cl)c([N+](=O)[O-])c1 | - | ? | . | - | 10µM
COc1ccc(CNc2ncnc3ccc(-c4c(C)noc4C)cc23)c(OC)c1 | . | 2.82µM | . | - | -
CC(C)COc1cccc(C(=O)NC(=S)Nc2cccc(NC(=O)c3ccccc3Cl)c2)c1 | - | - | - | -[10 µM] | 10µM
Cc1ccccc1CSc1nnc2[nH]c(=O)cc(C)n12 | . | - | . | . | .
Clc1cccc(OCCN2CCOCC2)c1 | - | - | - | -[10 µM] | -
COCCN1C(=O)C(CC(=O)Nc2ccc(C(C)=O)cc2)SC1=Nc1ccccc1 (stereo unspecified) | - | - | - | - | -
S=c1[nH]nc(-c2cc(-c3ccco3)[nH]n2)n1-c1cccc2ccccc12 | - | - | 11.2µM | - | ?
COc1ccccc1N1CCN(C(=O)c2cc(S(=O)(=O)N3CCC(C)CC3)cn2C)CC1 | . | - | . | . | .
O=C(NC(=S)Nn1cnnc1)c1ccccc1Cl | - | . | . | ? | 10µM
COC(=O)c1cccc(NC(=S)NCc2ccc(Cl)cc2)c1 | - | - | - | -[10 µM] | -
CCC(=O)c1ccc(OCC(O)Cn2c(C)nc3ccccc32)cc1 (stereo unspecified) | 11µM | ? | - | -[10 µM] | -
CC1CCCN(C(=O)C(C)Sc2nc(-c3ccccc3)cc(C(F)(F)F)n2)C1 (stereo unspecified) | ? | ? | 16µM | - | -
CCSc1nnc([C@H](Cc2ccccc2)NC(=O)OC(C)(C)C)o1 | - | - | - | - | ?
C[N+](C)(C)C(Cc1c[nH]c2ccccc12)C(=O)[O-] (stereo unspecified) | -[9.22 µM] | . | . | -[10 µM] | .
COC(=O)c1ccc2c(c1)N(CC(=O)Nc1ccc(C)cc1Cl)C(=O)c1ccccc1S2 | . | - | . | . | .
Cc1c(Cl)cccc1NC(CC(=O)c1ccccc1)C(=O)OCC(=O)c1cccs1 (stereo unspecified) | ? | - | . | -[10 µM] | -
O=C(CSc1nnc(COc2cccc3ccccc23)o1)N1c2ccccc2CCc2ccccc21 | - | - | - | - | 22µM
SMILES | HTT aggregate | LMNA splice mod | HPGD inh | HTT ATP protect | ALDH1A1 block
COCCCn1c(SCc2nnc(-c3ccc(OC)c(OC)c3)o2)nc2ccccc2c1=O | - | ? | 20µM | -[10 µM] | -
O=C(c1cnn(C(=O)c2ccccc2)c1)c1ccccc1O | - | - | - | -[10 µM] | 2.2µM
COc1ccc(OC)c(-n2c(SCC(N)=O)nnc2-c2c[nH]c3ccccc23)c1 | - | - | - | - | -
O=C1CC(N2CCN(c3ccccc3Cl)CC2)C(=O)N1c1ccccc1 (stereo unspecified) | - | - | - | -[0.074 µM] | 25.1µM
COc1cccc(CC2(CO)CCCN(Cc3[nH]c4ccc(C)cc4c3C)C2)c1 (stereo unspecified) | - | . | . | - | 22µM
Cc1cc2n(n1)CCCN2C(=O)Nc1ccc(Cl)cc1 | . | - | . | . | .
Brc1cccc(-c2cnc3n2CCCCC3)c1 | ? | ? | ? | - | -
O=C1c2ccccc2C(Nc2ccccc2)N1c1ccc(Cl)cn1 (stereo unspecified) | - | - | - | - | ?
CCOc1ccccc1C(=O)NC1CCN(Cc2nnnn2C2CCCC2)CC1 | - | - | - | -[10 µM] | 28µM
N#CC1=C(N)N(c2ccccc2C#N)C2=C(C(=O)CCC2)C1c1ccsc1 (stereo unspecified) | - | - | - | - | 25µM
CCCCN(CCCC)S(=O)(=O)c1ccc(NC(=O)c2cccs2)cc1 | 13µM | ? | - | -[10 µM] | -
